Results filed as inconclusive are left out. Entries that show only a call come without a potency. Activity calls are given as the source filed them. Unless noted, the call rests on the fitted dose curve.
What was measured:
[1] = P-glycoprotein substrates identified in KB-8-5-11 adenocarcinoma cell line, qHTS therapeutic library screen (AID 1346987; active means well fitted curve in the direction sought with a large enough effect; an effect the other way counts as inactive or inconclusive; further: nearly all actives have a fitted effect of over 65% in size; further: potency means the concentration at half of the fitted maximal effect)
Procedure, shortened: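 P-gp-mediated resistance screen: KB-8-5-11 cells treated 72 h with compounds in dose-response. CellTiter-Glo viability.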

[2] = Natriuretic polypeptide receptor (hNpr1) antagonism - Pilot counterscreen GloSensor control cell line (AID 1347045); further: series mostly up to about 38 µM
Procedure, shortened: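 This counterscreen uses HEK293 cells expressing the GIP/pGS-40F cGMP biosensor. Compound-treated cells are challenged with 50 uM sodium nitroprusside, and the luciferase signal is compared before and after stimulation.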

[3] = target: Atrial natriuretic peptide receptor 1 (Homo sapiens) (UniProt P16066); experiment: Natriuretic polypeptide receptor (hNpr1) antagonism - Pilot screen (AID 1347049);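 further: agonist-evoked cGMP luminescence read 20 min after hNppA addition; series mostly up to about 58 µM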
Sequence of Atrial natriuretic peptide receptor 1 (Homo sapiens) (P16066 whole entry, looked up): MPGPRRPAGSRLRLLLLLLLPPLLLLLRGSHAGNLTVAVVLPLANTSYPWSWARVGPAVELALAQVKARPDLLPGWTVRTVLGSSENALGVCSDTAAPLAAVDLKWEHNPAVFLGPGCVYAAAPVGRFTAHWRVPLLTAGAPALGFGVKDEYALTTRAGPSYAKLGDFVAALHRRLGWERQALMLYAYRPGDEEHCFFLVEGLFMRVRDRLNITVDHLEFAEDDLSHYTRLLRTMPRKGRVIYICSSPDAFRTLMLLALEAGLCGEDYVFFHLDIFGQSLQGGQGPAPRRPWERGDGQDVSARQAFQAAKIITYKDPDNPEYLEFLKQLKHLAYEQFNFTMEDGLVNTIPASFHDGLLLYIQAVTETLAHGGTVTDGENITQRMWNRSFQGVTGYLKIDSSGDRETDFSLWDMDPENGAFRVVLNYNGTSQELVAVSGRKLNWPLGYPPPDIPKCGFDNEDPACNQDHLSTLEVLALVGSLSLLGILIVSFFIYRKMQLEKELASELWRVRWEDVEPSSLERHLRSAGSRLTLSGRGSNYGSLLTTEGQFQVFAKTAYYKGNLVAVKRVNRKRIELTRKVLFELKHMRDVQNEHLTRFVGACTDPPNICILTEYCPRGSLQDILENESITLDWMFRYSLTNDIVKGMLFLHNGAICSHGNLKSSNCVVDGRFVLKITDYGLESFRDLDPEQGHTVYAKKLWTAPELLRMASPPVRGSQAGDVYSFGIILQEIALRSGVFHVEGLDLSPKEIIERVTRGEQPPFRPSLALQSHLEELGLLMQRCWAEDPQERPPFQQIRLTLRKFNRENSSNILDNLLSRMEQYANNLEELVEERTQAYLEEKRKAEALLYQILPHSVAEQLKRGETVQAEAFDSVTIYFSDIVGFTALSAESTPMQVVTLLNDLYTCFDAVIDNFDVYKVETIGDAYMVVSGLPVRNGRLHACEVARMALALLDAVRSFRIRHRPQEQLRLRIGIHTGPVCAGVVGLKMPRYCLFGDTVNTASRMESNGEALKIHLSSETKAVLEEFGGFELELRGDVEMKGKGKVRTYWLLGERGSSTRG
Procedure, shortened: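 HEK293 cells expressing hNpr1 and GloSensor cGMP luciferase, 1500/well, loaded with 2% GloSensor reagent 2 h, compound 30 min at room temperature; luminescence read before and 20 min after 0.1 nM hNppA stimulation.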

[4] = target: Atrial natriuretic peptide receptor 2 (Homo sapiens) (UniProt P20594); experiment: Natriuretic polypeptide receptor (hNpr2) antagonism - Pilot subtype selectivity assay (AID 1347050)
Sequence of Atrial natriuretic peptide receptor 2 (Homo sapiens) (P20594 whole entry, looked up): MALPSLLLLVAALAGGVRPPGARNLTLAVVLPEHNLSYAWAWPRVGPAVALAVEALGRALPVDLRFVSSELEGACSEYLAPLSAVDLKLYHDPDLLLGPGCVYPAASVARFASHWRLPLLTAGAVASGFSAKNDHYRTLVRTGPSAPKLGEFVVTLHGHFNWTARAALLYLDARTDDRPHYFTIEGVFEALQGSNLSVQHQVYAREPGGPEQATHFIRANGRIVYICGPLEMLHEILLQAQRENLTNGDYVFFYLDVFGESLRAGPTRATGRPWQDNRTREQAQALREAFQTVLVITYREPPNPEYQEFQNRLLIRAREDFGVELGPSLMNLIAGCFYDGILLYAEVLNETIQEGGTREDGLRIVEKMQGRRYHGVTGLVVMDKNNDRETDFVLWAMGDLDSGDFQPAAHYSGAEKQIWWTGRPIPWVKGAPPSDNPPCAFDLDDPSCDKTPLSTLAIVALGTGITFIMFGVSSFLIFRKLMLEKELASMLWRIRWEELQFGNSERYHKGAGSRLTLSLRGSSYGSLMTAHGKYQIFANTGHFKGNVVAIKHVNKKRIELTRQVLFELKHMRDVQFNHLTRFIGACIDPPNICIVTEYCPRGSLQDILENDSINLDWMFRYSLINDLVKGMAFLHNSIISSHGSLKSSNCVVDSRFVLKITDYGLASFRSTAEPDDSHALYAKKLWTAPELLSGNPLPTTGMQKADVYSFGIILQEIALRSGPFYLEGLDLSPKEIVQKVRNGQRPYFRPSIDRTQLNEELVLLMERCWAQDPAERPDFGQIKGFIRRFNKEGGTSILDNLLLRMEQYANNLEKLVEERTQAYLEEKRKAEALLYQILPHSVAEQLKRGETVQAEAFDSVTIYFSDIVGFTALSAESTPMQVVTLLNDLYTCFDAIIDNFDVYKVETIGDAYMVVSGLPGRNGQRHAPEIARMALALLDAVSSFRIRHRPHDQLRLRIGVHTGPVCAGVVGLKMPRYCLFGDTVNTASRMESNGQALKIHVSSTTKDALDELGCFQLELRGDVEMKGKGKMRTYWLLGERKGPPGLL
Procedure, shortened: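 HEK293 cells expressing hNpr2 and a GloSensor cGMP luciferase sensor, 1500/well, preloaded 2 h with 2% GloSensor reagent, compound 30 min, then 1 nM hNppC for 20 min. Antagonism from luminescence after versus baseline pre-read; LOPAC in 1:5 titrations.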

[5] = NS1 protein of Zika virus - qHTS assay to identify small molecule inhibitors in human HEK 293 cells (AID 1347053; active means well fitted curve in the direction sought with a large enough effect; an effect the other way counts as inactive or inconclusive; further: series mostly up to about 46 µM; nearly all actives have a fitted effect of over 55% in size)
Procedure, shortened: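 HEK 293; 20 h pre-culture, 37 C/5% CO2; cpd 1 h pre-infection; ZIKV MR766, MOI = 0.5, 24 h, 37 C; TR-FRET NS1 readout (two anti-NS1 Abs); norm. to no-virus vs infected.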

[6] = target: T1, Tyrosine-protein phosphatase non-receptor type substrate 1 (Homo sapiens) + Leukocyte surface antigen CD47 (Homo sapiens) (UniProt P78324+Q08722); experiment: CD47-SIRPalpha protein protein interaction - LANCE assay qHTS validation (AID 1347057; active means well fitted curve in the direction sought with a large enough effect in the signal ratio, with a control signal flat, not every such curve was filed as active; the % refers to the signal ratio; further: potency means the concentration at half of the fitted maximal effect)
T1 sequence (P78324 whole entry, looked up): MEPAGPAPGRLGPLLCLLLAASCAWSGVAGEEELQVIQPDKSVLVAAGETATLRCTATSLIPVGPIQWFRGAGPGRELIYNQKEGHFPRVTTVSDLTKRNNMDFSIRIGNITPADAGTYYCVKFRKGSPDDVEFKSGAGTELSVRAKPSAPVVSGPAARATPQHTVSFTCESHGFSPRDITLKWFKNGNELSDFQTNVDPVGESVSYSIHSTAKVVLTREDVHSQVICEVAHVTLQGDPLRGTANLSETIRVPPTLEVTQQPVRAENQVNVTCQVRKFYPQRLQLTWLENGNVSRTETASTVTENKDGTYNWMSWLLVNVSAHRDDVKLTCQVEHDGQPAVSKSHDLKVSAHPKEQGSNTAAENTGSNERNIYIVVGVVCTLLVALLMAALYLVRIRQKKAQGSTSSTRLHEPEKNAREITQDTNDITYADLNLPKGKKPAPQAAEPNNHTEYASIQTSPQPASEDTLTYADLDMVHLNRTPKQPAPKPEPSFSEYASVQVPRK
T1 sequence (Q08722 whole entry, looked up): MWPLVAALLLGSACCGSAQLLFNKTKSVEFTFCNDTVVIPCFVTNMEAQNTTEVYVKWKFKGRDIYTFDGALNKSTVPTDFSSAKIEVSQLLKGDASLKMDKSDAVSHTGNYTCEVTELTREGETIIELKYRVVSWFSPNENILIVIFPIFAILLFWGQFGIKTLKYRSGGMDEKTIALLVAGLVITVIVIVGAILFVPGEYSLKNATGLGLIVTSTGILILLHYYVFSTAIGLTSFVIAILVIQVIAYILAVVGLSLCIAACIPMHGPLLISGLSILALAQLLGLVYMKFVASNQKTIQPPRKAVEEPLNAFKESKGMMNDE
Procedure, shortened: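 First, His-tagged CD47 and Eu-labelled anti-His antibody met the compound for 30 min; next, site-specifically biotinylated SIRPalpha was added for 30 min; finally streptavidin-APC was added before reading the TR-FRET ratio.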

[7] = target: T1, Tyrosine-protein phosphatase non-receptor type substrate 1 (Homo sapiens) + Leukocyte surface antigen CD47 (Homo sapiens); experiment: CD47-SIRPalpha protein protein interaction - HTRF assay qHTS validation (AID 1347058; active means well fitted curve in the direction sought with a large enough effect in the signal ratio, not every such curve was filed as active; the % refers to the signal ratio;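 further: recombinant soluble extracellular CD47 with His tag and biotinylated SIRPalpha domains; series mostly up to about 38 µM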)
Procedure, shortened: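 TR-FRET read (Ch1/Ch2 ratio) of soluble extracellular CD47 and Avi-biotinylated SIRPalpha domains in PBS pH 7.4 with 0.05% IGEPAL; 7-point compound titration. Sequential 30 min room-temperature steps; non-biotinylated SIRPalpha as control inhibitor.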

For `C[C@@H]1[C@@H]2Cc3ccc(O)cc3[C@@]1(C)CCN2CC1CC1`, the Potency [1] was “inactive”, the Potency [2] was “inactive” and the Potency [3] was “inactive”. The Potency [4] was “inactive”.
For `COC(=O)C1(C)CCC(=O)C2(C)c3c(O)cc(C(C)C)cc3C(O)C(OC(C)=O)C12` (stereo not given), the Potency [1] was “inactive”.
For `N#CCCN`, the Potency [2] was “inactive”, the Potency [3] was “inactive” and the Potency [4] was “inactive”. For the same compound, the outcome [5] was “inactive”, the Potency [6] was “inactive” and the outcome [7] was “inactive”.
In the case of `C[C@H]1O[C@@H](O[C@H]2C[C@@H](O)[C@]3(CO)C4C(CC[C@]3(O)C2)[C@@]2(O)CC[C@H](C3=CC(=O)OC3)[C@@]2(C)C[C@H]4O)[C@@H](O)[C@@H](O)[C@H]1O` (stereo not given in full), the Potency [1] is reported as 0.432 µM (active).
For `N#CC(OC1OC(COC2OC(CO)C(O)C(O)C2O)C(O)C(O)C1O)c1ccccc1` (stereo not given), the Potency [1] was “inactive”.
For `C[C@]12CC[C@H]3[C@@H]([C@H](O)CC4=CC(=O)CC[C@@]43C)[C@@H]1CC[C@@H]2O`, the Potency [1] was “inactive”.
With `CC(C)C1(OO)C=C2C(=O)CC3C(C)(C(=O)O)CCCC3(C)C2CC1` (stereo not given) the Potency [1] was “inactive”.
In the case of `C[N+](C)(C)CC#CCOC(=O)Nc1cccc(Cl)c1`, the Potency [2] is reported as “inactive”, the Potency [4] is reported as “inactive” and the outcome [5] is reported as “inactive”. The Potency [6] was “inactive” and the outcome [7] was “inactive”.
For `CN1CC[C@@]2(C)c3cc(O)ccc3N(C)C12` (stereo not given in full), the Potency [3] was “inactive”, the Potency [4] was “inactive” and the outcome [5] was “inactive”. For the same compound, the Potency [6] was “inactive”.
In the case of `C[Se]C[C@H](N)C(=O)O`, the Potency [2] is reported as “inactive”, the Potency [3] is reported as “inactive” and the Potency [4] is reported as “inactive”.
In the case of `CN1CCCC1CCOC(c1cc2nccc(C(=O)O)c2[nH]1)c1ccccc1Cl` (stereo not given), the Potency [1] is reported as “inactive”.
With `CN(N=O)c1ccc(O)c(O)c1` the Potency [3] was “inactive”, the Potency [4] was “inactive” and the outcome [5] was “inactive”. For the same compound, the Potency [6] was 18.5 µM (active).
With `COc1ccc2c(c1)[C@@]13CCCC[C@H]1[C@@H](C2)NCC3` the Potency [2] was “inactive”, the Potency [3] was “inactive” and the Potency [4] was “inactive”.
